In PubChem BioAssay AID1159580 (chemical genetic matrix, 2015):
Values joined by “and” are separate entries in the source; they are usually repeats but may differ in a detail not shown here. Identical values can stand only once. The campaign covered roughly 5,500 compounds. About 2,000 (36%) were called active. Another 18% or so got no clear call; they are omitted. No stated cut-off is given here; in the data, active means normalized growth mostly below about 0.91 (no sharp cut-off); inconclusive means no clear call, values can overlap the other calls; inactive means mostly above about 0.92. The list shows a part of the results.

Test: chemical genetic growth profiling, strain panel (AID 1159580);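 further: tested at 20 µM; growth read once vehicle control cultures reached saturation at 30 °C; 1 = growth at the plate median or of vehicle wells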
Conditions: S. cerevisiae deletion strains, growth OD

Measured: normalized growth

COC(=O)CCC(C)C1CCC2C3CC[C@@H]4C[C@H](O)CC[C@]4(C)C3C[C@H](O)[C@]12C (some centres not stated)
0.923 (inactive) and 0.843 (active): locus YHR030C, strain SLT2, stronger effect = lower value
active: locus YAL021C, strain ccr4, stronger effect = lower value 1.11 [resistant] | locus YBL061C, strain skt5, stronger effect = lower value 0.9 | locus YBR023C, strain chs3, stronger effect = lower value 0.909 | locus YDR137W, strain rgp1, stronger effect = lower value 0.754 | locus YDR159W, strain sac3, stronger effect = lower value 0.757 | locus YDR195W, strain ref2 0.802 | locus YDR392W, strain spt3, stronger effect = lower value 0.331 | locus YER155C, strain BEM2 (second series), stronger effect = lower value 0.746 | locus YGR229C, strain SMI1, stronger effect = lower value 0.709 | locus YHR013C, strain ard1, stronger effect = lower value 1.34 [resistant] | locus YHR079C, strain IRE1, stronger effect = lower value 0.826 | locus YHR142W, strain chs7, stronger effect = lower value 0.819 | locus YJL095W, strain BCK1 (second series), stronger effect = lower value 0.867 | locus YJL166W, strain qcr8, stronger effect = lower value 0.892 | locus YLR027C, strain aat2, stronger effect = lower value 0.918 | locus YLR113W, strain HOG1, stronger effect = lower value 0.439 | locus YLR262C, strain YPT6 (second series), stronger effect = lower value 0.776 | locus YLR320W, strain mms22, stronger effect = lower value 0.812 | locus YLR330W, strain CHS5, stronger effect = lower value 0.903 | locus YLR342W, strain FKS1, stronger effect = lower value 0.699 | locus YLR418C, strain cdc73, stronger effect = lower value 0.77 | locus YMR205C, strain PFK2, stronger effect = lower value 0.846 | locus YNL071W, strain lat1, stronger effect = lower value 0.72 | locus YOR184W, strain ser1, stronger effect = lower value 0.853 | locus YOR231W, strain MKK1, stronger effect = lower value 0.814 | locus YPL051W, strain arl3, stronger effect = lower value 0.913 | locus YPL256C, strain CLN2, stronger effect = lower value 0.8
inactive: locus YAL013W, strain DEP1, stronger effect = lower value 0.983 | locus YAL026C, strain drs2, stronger effect = lower value 1 | locus YAL030W, strain snc1, stronger effect = lower value 0.987 | locus YBR009C, strain hhf1, stronger effect = lower value 0.925 | locus YBR021W, strain FUR4, stronger effect = lower value 1.01 | locus YBR171W, strain sec66, stronger effect = lower value 1.01 | locus YBR229C, strain ROT2, stronger effect = lower value 0.998 | locus YBR231C, strain swc5, stronger effect = lower value 0.978 | locus YBR279W, strain paf1, stronger effect = lower value 0.996 | locus YCL011C, strain gbp2, stronger effect = lower value 0.966 | locus YCL016C, strain dcc1, stronger effect = lower value 0.967 | locus YCL029C, strain bik1, stronger effect = lower value 1.01 | locus YCL061C, strain MRC1, stronger effect = lower value 0.992 | locus YCL069W, strain vba3, stronger effect = lower value 1.01 | locus YCR088W, strain abp1, stronger effect = lower value 1 | locus YDL005C, strain med2, stronger effect = lower value 0.983 | locus YDL035C, strain GPR1, stronger effect = lower value 0.989 | locus YDL040C, strain nat1, stronger effect = lower value 0.985 | locus YDL074C, strain BRE1, stronger effect = lower value 0.849 | locus YDL101C, strain DUN1, stronger effect = lower value 0.973 | locus YDL134C, strain PPH21, stronger effect = lower value 0.951 | locus YDL185W, strain tfp1, stronger effect = lower value 1.02 | locus YDL192W, strain arf1, stronger effect = lower value 0.922 | locus YDR001C, strain nth1, stronger effect = lower value 0.996 | locus YDR069C, strain doa4, stronger effect = lower value 1.04 | locus YDR101C, strain arx1, stronger effect = lower value 1 | locus YDR162C, strain NBP2, stronger effect = lower value 0.928 | locus YDR297W, strain sur2, stronger effect = lower value 0.986 | locus YDR318W, strain mcm21, stronger effect = lower value 0.993 | locus YDR334W, strain swr1, stronger effect = lower value 1.01 | locus YDR335W, strain msn5, stronger effect = lower value 0.975 | locus YDR388W, stronger effect = lower value 1.02 | locus YDR502C, strain sam2, stronger effect = lower value 1.02 | locus YEL003W, strain gim4, stronger effect = lower value 0.99 | locus YEL037C, strain rad23, stronger effect = lower value 1.01 | locus YEL061C, strain CIN8 (second series), stronger effect = lower value 0.999 | locus YEL061C, strain CIN8, stronger effect = lower value 0.975 | locus YER015W, strain faa2, stronger effect = lower value 1 | locus YER016W, strain bim1, stronger effect = lower value 0.962 | locus YER110C, stronger effect = lower value 1.02 | locus YER111C, strain swi4, stronger effect = lower value 0.996 | locus YER155C, strain BEM2, stronger effect = lower value 0.955 | locus YER167W, strain BCK2, stronger effect = lower value 1.01 | locus YFR010W, strain ubp6, stronger effect = lower value 1.04 | locus YGL078C, strain dbp3, stronger effect = lower value 1.02 | locus YGL086W, strain mad1, stronger effect = lower value 0.997 | locus YGL167C, strain pmr1, stronger effect = lower value 0.971 | locus YGL173C, strain kem1, stronger effect = lower value 0.992 | locus YGL227W, strain vid30, stronger effect = lower value 1 | locus YGL240W, strain doc1, stronger effect = lower value 0.928 | locus YGL248W, strain PDE1, stronger effect = lower value 0.95 | locus YGL253W, strain hxk2, stronger effect = lower value 0.985 | locus YGR135W, strain pre9, stronger effect = lower value 1.01 | locus YGR252W, strain gcn5, stronger effect = lower value 0.887 | locus YHR027C, strain rpn1, stronger effect = lower value 1 | locus YHR079C, strain IRE1 (second series), stronger effect = lower value 1 | locus YHR094C, strain hxt1, stronger effect = lower value 1.03 | locus YHR129C, strain ARP1, stronger effect = lower value 0.955 | locus YHR200W, strain rpn10, stronger effect = lower value 1.02 | locus YIL066C, strain RNR3, stronger effect = lower value 0.923 | locus YIL073C, strain SPO22, stronger effect = lower value 1.27 | locus YIL125W, strain kgd1, stronger effect = lower value 1.01 | locus YIR030C, strain dcg1, stronger effect = lower value 1.01 | locus YJL092W, strain hpr5, stronger effect = lower value 1 | locus YJL115W, strain asf1, stronger effect = lower value 1.01 | locus YJL129C, strain trk1, stronger effect = lower value 0.934 | locus YJL134W, strain LCB3, stronger effect = lower value 1.01 | locus YJL154C, strain vps35, stronger effect = lower value 1.01 | locus YJL164C, strain tpk1, stronger effect = lower value 0.957 | locus YJL168C, strain set2, stronger effect = lower value 1.01 | locus YJL187C, strain SWE1 (second series), stronger effect = lower value 0.979 | locus YJL187C, strain SWE1, stronger effect = lower value 0.995 | locus YJR043C, strain POL32, stronger effect = lower value 1.02 | locus YJR066W, strain TOR1, stronger effect = lower value 0.941 | locus YKL009W, strain mrt4, stronger effect = lower value 0.959 | locus YKL068W, stronger effect = lower value 0.993 | locus YKL085W, strain MDH1 (second series), stronger effect = lower value 0.991 | locus YKL085W, strain MDH1, stronger effect = lower value 0.991 | locus YKL160W, strain elf1, stronger effect = lower value 0.92 | locus YKL190W, strain CNB1, stronger effect = lower value 1.02 | locus YKR001C, strain vps1, stronger effect = lower value 0.931 | locus YKR026C, strain gcn3, stronger effect = lower value 1 | locus YKR091W, strain srl3, stronger effect = lower value 0.993 | locus YLL001W, strain dnm1, stronger effect = lower value 0.99 | locus YLL026W, stronger effect = lower value 0.986 | locus YLL041C, strain sdh2, stronger effect = lower value 1.01 | locus YLR039C, strain RIC1, stronger effect = lower value 0.88 | locus YLR058C, strain SHM2, stronger effect = lower value 0.972 | locus YLR102C, strain apc9, stronger effect = lower value 1.01 | locus YLR221C, strain rsa3, stronger effect = lower value 0.932 | locus YLR258W, strain gsy2, stronger effect = lower value 0.958 | locus YLR262C, strain YPT6, stronger effect = lower value 0.792 | locus YLR268W, strain sec22, stronger effect = lower value 1 | locus YLR342W, strain FKS1 (second series), stronger effect = lower value 0.933 | locus YLR357W, strain rsc2, stronger effect = lower value 0.982 | locus YLR370C, strain arc18, stronger effect = lower value 0.998 | locus YLR371W, strain rom2, stronger effect = lower value 1.01 | locus YLR384C, strain iki3, stronger effect = lower value 0.992 | locus YML016C, strain PPZ1, stronger effect = lower value 1.05 | locus YML032C, strain rad52, stronger effect = lower value 0.981 | locus YML120C, strain ndi1, stronger effect = lower value 0.988 | locus YML124C, strain tub3, stronger effect = lower value 1 | locus YMR058W, strain fet3, stronger effect = lower value 0.976 | locus YMR078C, strain ctf18, stronger effect = lower value 1.01 | locus YMR125W, strain sto1, stronger effect = lower value 0.983 | locus YMR129W, stronger effect = lower value 1 | locus YMR223W, strain ubp8, stronger effect = lower value 0.98 | locus YMR231W, strain pep5, stronger effect = lower value 0.977 | locus YMR263W, strain SAP30, stronger effect = lower value 0.998 | locus YMR307W, strain GAS1, stronger effect = lower value 0.843 | locus YNL067W, strain RPL9B, stronger effect = lower value 0.98 | locus YNL153C, strain GIM3, stronger effect = lower value 0.982 | locus YNL183C, strain NPR1, stronger effect = lower value 0.908 | locus YNL209W, strain ssb2, stronger effect = lower value 1 | locus YNL233W, strain BNI4, stronger effect = lower value 0.927 | locus YNL248C, strain rpa49, stronger effect = lower value 1.04 | locus YNL250W, strain rad50, stronger effect = lower value 1.04 | locus YNL271C, strain bni1, stronger effect = lower value 1.01 | locus YNL298W, strain CLA4, stronger effect = lower value 1.05 | locus YNL307C, strain MCK1, stronger effect = lower value 0.917 | locus YNL322C, strain KRE1 (second series), stronger effect = lower value 0.999 | locus YNL322C, strain KRE1, stronger effect = lower value 1.01 | locus YNR049C, strain mso1, stronger effect = lower value 0.99 | locus YNR052C, strain pop2, stronger effect = lower value 0.971 | locus YOL006C, strain TOP1, stronger effect = lower value 0.909 | locus YOL012C, strain htz1 0.571 | locus YOL147C, strain pex11, stronger effect = lower value 1.02 | locus YOR001W, strain rrp6, stronger effect = lower value 0.995 | locus YOR061W, strain CKA2, stronger effect = lower value 0.999 | locus YOR069W, strain VPS5, stronger effect = lower value 1.02 | locus YOR070C, strain gyp1, stronger effect = lower value 0.971 | locus YOR080W, strain dia2, stronger effect = lower value 1.01 | locus YOR083W, strain WHI5, stronger effect = lower value 0.984 | locus YOR106W, strain vam3, stronger effect = lower value 0.933 | locus YOR136W, strain idh2, stronger effect = lower value 1.01 | locus YOR144C, strain elg1, stronger effect = lower value 1.01 | locus YOR265W, strain rbl2, stronger effect = lower value 0.98 | locus YOR270C, strain vph1, stronger effect = lower value 0.99 | locus YOR290C, strain snf2, stronger effect = lower value 1.01 | locus YOR316C, strain cot1, stronger effect = lower value 1.01 | locus YPL078C, strain atp4, stronger effect = lower value 0.943 | locus YPL106C, strain sse1, stronger effect = lower value 0.989 | locus YPL240C, strain hsp82, stronger effect = lower value 0.992 | locus YPR119W, strain clb2, stronger effect = lower value 0.994 | locus YPR141C, strain kar3, stronger effect = lower value 1.01 | locus YPR163C, strain tif3, stronger effect = lower value 1.02 | locus YPR167C, strain met16, stronger effect = lower value 1.02 | strain wtn01, stronger effect = lower value 1.03
0.819 (inactive) and 0.826 (active): locus YJL095W, strain BCK1, stronger effect = lower value
